Giardia kill: Small Molecules that selectively kill Giardia lamblia: qHTS. Giardia lamblia trophozoite viability. activity change, % at 7.66 µM, hits read low. 340,000 tested, 0.15% active. AID 540267, 2011; in the data active = activity change below about -80%; inconclusive = between about -30% and that limit;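 also: parasites exposed to compound for two days anaerobically before the ATP read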
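Luminescence from cellular ATP indicates surviving trophozoites (100 cells/well) following 48 hrs anaerobic compound treatment at 37 deg C; signal develops 15-30 min at room temperature.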
TDP1 cell noCPT: qHTS for Inhibitors of human tyrosyl-DNA phosphodiesterase 1 (TDP1): qHTS in cells in absence of CPT | 420,000 tested, 15% active | DT40 Tdp1-/- hTDP1 cells, no CPT, ATP luminescence, 48 h | Potency, µM (series often up to 46.2 µM), hits mostly inhibitors | AID 686978, 2013; also: nearly all actives have a fitted effect of over 55% in size
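DT40 Tdp1-/-;hTDP1 cells, no CPT (DMSO vehicle only), 400 cells/well; compounds pin-transferred; ≥48 hr, 37 °C; CellTiter-Glo 30 min RT dark, luminescence read.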
DT40 TDP1 CPT: qHTS for Inhibitors of human tyrosyl-DNA phosphodiesterase 1 (TDP1): qHTS in cells in presence of CPT | chicken DT40 Tdp1-/-;hTDP1 cells + 20 nM CPT, ATP luminescence, 48 h | Potency, µM (series often up to 46.2 µM), hits mostly inhibitors | 420,000 tested, 12% active | AID 686979, 2013; also: nearly all actives have a fitted effect of over 55% in size
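Chicken DT40 Tdp1-/- cells complemented with human TDP1, 400 cells/well, exposed to compounds plus 20 nM camptothecin for at least 48 h at 37 C; viability read as ATP content by CellTiter-Glo luminescence.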
IL1B secr inh: qHTS for Inhibitors of Inflammasome Signaling: IL-1-beta AlphaLISA Primary Screen; AID 743279, 2014; 360,000 tested, 4.7% active; activity change, % at 57.5 µM; THP-1 LPS/ATP IL-1B secretion, AlphaLISA, 16 h; active compounds read low; in the data active = activity change below about -50%; inconclusive = mostly about -30% to -49%
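Secreted IL-1B measured by AlphaLISA bead assay after 16 h compound exposure of THP-1 cells; compounds (final up to 57.5 uM) added 1 h before LPS (250 ng/mL) and ATP (1.25 mM) stimulation; lower signal means less secretion.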
TDP1 block: qHTS Assay for Inhibitors of Tyrosyl-DNA Phosphodiesterase (TDP1) | 350,000 tested, 0.28% active | Potency, µM (series often up to 130 µM), most hits filed as inhibitors | Tyrosyl-DNA phosphodiesterase 1 (Homo sapiens), Q9NUW8 | recombinant TDP1, AlphaScreen DNA substrate cleavage | AID 485290, 2010; also: nearly all actives have a fitted effect of over 40% in size
Target sequence (Q9NUW8 whole entry, looked up): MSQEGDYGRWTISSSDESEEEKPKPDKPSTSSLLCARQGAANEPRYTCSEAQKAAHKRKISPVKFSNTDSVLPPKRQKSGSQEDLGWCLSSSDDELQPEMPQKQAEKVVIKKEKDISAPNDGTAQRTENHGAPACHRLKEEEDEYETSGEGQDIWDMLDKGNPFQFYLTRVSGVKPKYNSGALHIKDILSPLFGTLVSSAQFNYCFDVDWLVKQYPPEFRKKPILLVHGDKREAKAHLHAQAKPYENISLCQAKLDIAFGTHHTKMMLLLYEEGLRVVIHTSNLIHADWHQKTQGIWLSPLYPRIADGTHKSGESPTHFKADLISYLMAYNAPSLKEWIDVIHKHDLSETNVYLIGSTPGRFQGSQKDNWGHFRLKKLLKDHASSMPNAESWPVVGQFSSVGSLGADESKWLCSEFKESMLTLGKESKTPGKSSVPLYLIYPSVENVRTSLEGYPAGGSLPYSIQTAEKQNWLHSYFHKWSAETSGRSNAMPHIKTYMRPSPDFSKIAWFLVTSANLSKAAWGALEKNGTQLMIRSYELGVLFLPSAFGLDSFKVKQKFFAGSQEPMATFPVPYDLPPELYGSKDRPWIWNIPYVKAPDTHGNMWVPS
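Compounds were preincubated with Tdp1 (1 nM final) for 15 min at room temperature before substrate (15 nM final) started a 5 min reaction; beads (10 ug/ml final) were then added for 10 min before AlphaScreen detection.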
ELG1 DNA repair: qHTS screen for small molecules that inhibit ELG1-dependent DNA repair in human embryonic kidney (HEK293T) cells expressing luciferase-tagged ELG1; AID 504467, 2011; Potency, µM (series often up to 46.1 µM), hits mostly inhibitors; 330,000 tested, 2.3% active; HEK293T ELG1-luciferase reporter, luminescence, 16 h; DNA damage induced by 5-fluorouridine; also: nearly all actives have a fitted effect of over 55% in size
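5-Fluorouridine DNA damage + compound/DMSO, 2,000 cells/well, 16 h, 37 °C/5% CO2. ONE-Glo, 30 min RT, luminescence. Readout = decrease in reporter signal.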
Hits are given with their value; - = inactive; ? = inconclusive; . = no result shown. The list is not random: actives were taken first. Their share in the collection is about 19%. Unless noted, calls follow the shape of the dose curve; as a rule, active = well fitted curve in the direction sought with a large enough effect; inconclusive = small, poorly fitted or top-dose-only effect, or another doubt; inactive = no such curve, though single readings can be large; an effect the other way counts as inactive or inconclusive.

SMILES | Giardia kill | TDP1 cell noCPT | DT40 TDP1 CPT | IL1B secr inh | TDP1 block | ELG1 DNA repair
Cc1cccc(C)c1NC(=O)Cn1c(=O)n(CCC(=O)NCc2ccc3c(c2)OCO3)c(=O)c2sccc21 | . | - | - | . | - | .
O=S(=O)(Nc1ccc(O)c2ccccc12)c1ccc(F)cc1 | - | 9.2µM | 11.6µM | - | . | .
CC(=O)NC(c1cccc(F)c1)c1nc(-c2cnn(C)c2)cs1 (stereo not given) | . | 23.1µM | ? | - | . | .
Nc1ccc(Nc2ccc([N+](=O)[O-])cc2[N+](=O)[O-])cc1 | - | - | ? | - | - | -
O=C(N/N=C/c1ccccn1)c1cc(-c2ccc(Br)cc2)nc2ccccc12 | - | 1.8µM | 2.6µM | -96 | - | ?
COc1ccc(-c2csc(/C(C#N)=C(\O)CSc3nccn3C)n2)cc1OC | - | 14.6µM | ? | - | - | -
O=C(OC1Cc2c(O)cc(O)cc2OC1c1cc(O)c(O)c(O)c1-c1c(C2Oc3cc(O)cc(O)c3CC2OC(=O)c2cc(O)c(O)c(O)c2)cc(O)c(O)c1O)c1cc(O)c(O)c(O)c1 (stereo not given) | . | - | - | . | . | .
O=C(/C=C/c1ccc(F)cc1)Nc1nc2n(n1)C(c1ccc(Cl)cc1)C=C(c1ccccc1)N2 (stereo not given) | . | 15µM | ? | . | - | .
NC(=O)c1cccc(-c2coc3c(C(=O)NC4CCCCC4)cccc23)c1 | . | 8.2µM | ? | - | . | .
Cc1ccccc1CN1C(=O)c2ccccc2S(=O)c2ccc(C(=O)NCc3ccc(Cl)cc3)cc21 (stereo not given) | . | ? | ? | . | - | .
Cc1cc(C)c(S(=O)(=O)Nc2nnc(C3CCCCC3)s2)c(C)c1 | - | - | - | - | - | -
Cn1cccc1-c1cc(C(=O)N/N=C/c2ccc(F)cc2)[nH]n1 | - | ? | - | ? | - | -
COc1cc2c(cc1NC(=S)Nc1cccc(C(F)(F)F)c1)oc1ccccc12 | - | 29.1µM | 23.1µM | - | - | -
CC(=O)c1ccc(S(=O)(=O)NC2CC(=O)N(c3ccc(Cl)cc3)C2)cc1 (stereo not given) | - | 13µM | ? | - | . | ?
CCN(CC)CCCNC(=O)CSc1nc2nc(C)c(Cc3ccccc3C)c(C)n2n1 | . | - | - | . | - | .
O=C(Cn1cnnn1)NCc1ccccc1 | - | - | - | - | - | -
COc1ccc(-c2noc(CSc3nnc(C)n3-c3ccc(F)cc3)n2)cc1 | . | - | ? | . | - | .
CCOC(=O)c1[nH]c2ccccc2c1NC(=O)c1ccc(S(=O)(=O)N(C)C)cc1 | - | - | - | - | - | -
COc1ccc(/C=N/NC(=O)c2cc(-c3ccc(C)cc3C)nc3ccccc23)cc1COC(C)=O | - | 1.5µM | ? | - | - | -
Cc1[nH]n(-c2ccccc2)c(=O)c1/C=N/NC(=O)C(C)C | - | ? | 15µM | - | - | -
Cc1ccc(Cl)c2sc(NC(=O)CS(=O)(=O)c3ccc(Cl)cc3)nc12 | . | ? | ? | . | - | .
OC(c1ccc(Cl)cc1)c1ncc(-c2cccc(C(F)(F)F)c2)[nH]1 (stereo not given) | . | 20.6µM | ? | ? | . | .
O=C(NCC(c1ccc2c(c1)OCO2)N1CCN(c2ccccc2)CC1)C(=O)Nc1ccc(F)cc1 (stereo not given) | . | - | - | . | - | .
CC(=O)c1ccc(NC(=O)CSc2ccc3nc(-c4ccccc4)cn3n2)cc1 | . | 26µM | ? | . | - | .
Nc1cccc2nc3ccccc3cc12 | - | ? | 6.51µM | - | - | 23.1µM
SMILES | Giardia kill | TDP1 cell noCPT | DT40 TDP1 CPT | IL1B secr inh | TDP1 block | ELG1 DNA repair
COc1ccc(NC(=O)Cn2c(=O)n(-c3ccc(C)cc3)c(=O)c3c2cnn3C)cc1 | . | ? | - | . | - | .
O=C(COC(=O)c1cnccn1)c1ccc(C2CCCCC2)cc1 | - | - | - | - | . | -
CCCCc1c(-c2ccccc2OC)ncn1CCc1cccc(OC)c1 | . | 18µM | 15µM | -69 | . | .
C=Cc1ccc(CN2C(=O)N(c3ccc(C)c(C)c3)S(=O)(=O)c3ccccc32)cc1 | . | ? | ? | . | - | .
CCOC(=O)c1cc(-c2ccc(C)cc2)n(CC(=O)Nc2ccc(OC)c(Cl)c2)c1C | . | 16µM | 18µM | . | - | .
O=C(NCc1ccco1)C(c1ccccc1)N(Cc1ccccc1)C(=O)Cn1nnc2ccccc21 (stereo not given) | - | ? | ? | ? | - | 18.4µM
Cc1[nH]c2ccccc2c1C1=NNC(=Nc2ccc(F)cc2)SC1 | - | ? | ? | -66 | - | ?
CC(=C\c1ccccc1)/C=C1/SC(=S)N(CCC(=O)Nc2ccccn2)C1=O | . | . | . | . | - | -
CC(C)Nc1nnc(SC(C)C(=O)Nc2ccc(Cl)cn2)s1 (stereo not given) | - | - | - | - | - | -
Cc1ccccc1NS(=O)(=O)c1cc(C(=O)NCc2ccncc2)ccc1Cl | - | - | - | - | - | -
Cc1c(Cc2ccccc2)sc(/N=C/c2ccc3ccccc3c2)c1C(N)=O | - | 0.82µM | 0.731µM | - | - | ?

Compound activity from PubChem.
